Test results: PubChem BioAssay (NCI)
Compounds without any hit were thinned out: in the full panel of roughly 83,000, 20% have a hit.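 Testing used 96-well plates and a 48-hour single-concentration exposure. Example: -40 means 40% of the starting cells died.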 Calls of active or inactive are those of the source. How the source made its calls: active means growth percent below 10; inactive means the rest.

What was measured:
Assay in all cases: NCI-60 one-dose screen, 48 h (100 = growth as untreated, 0 = no growth, -100 = all killed)
Conditions in all cases: 10 µM unless noted
[1] = tested on: DU-145 prostate
[2] = tested on: K-562 leukemia
[3] = tested on: MALME-3M melanoma
[4] = tested on: MDA-MB-231 breast
[5] = tested on: RXF 393 renal
[6] = tested on: SF-268 CNS
[7] = tested on: SF-295 CNS
[8] = tested on: SF-539 CNS
[9] = tested on: UACC-257 melanoma
[10] = tested on: M14 melanoma

Measured: growth

COc1cc(Nc2ncccc2C(=O)Nc2nc3ccc(F)cc3s2)cc(OC)c1OC
inactive: [1] 90.4% | [2] 97% | [3] 78.8% | [4] 71.4% | [5] 139% | [6] 90% | [7] 15.6% | [8] 92.9% | [9] 86.4% | [10] 19.1%

COc1cc(Br)c(-c2nc(-c3ccccc3)c(-c3ccccc3)n2Cc2ccccc2)cc1OC
inactive: [1] 72.6% | [2] 31.5% | [3] 57.8% | [4] 71.2% | [5] 72.2% | [6] 67.9% | [7] 34.5% | [8] 76% | [9] 59.2% | [10] 53.1%

COc1ccc(C(=O)NC(=O)Nc2ccc3c(c2)NC(=O)/C3=C\c2[nH]c(C)c(C(=O)O)c2C)cc1
inactive: [1] 71.1% | [2] 79.3% | [3] 41.9% | [4] 86.8% | [5] 49.1% | [6] 61.4% | [7] 105% | [8] 72.9% | [9] 107% | [10] 90.5%

O=C(Nc1ccc(-n2cc(-c3ccncc3)c(-c3ccc(O)c(Cl)c3)n2)cc1)c1cc(C(F)(F)F)cc(C(F)(F)F)c1
active: [5] -21.1%
inactive: [1] 65% | [2] 36.7% | [3] 77.7% | [4] 21.3% | [6] 56% | [7] 31% | [8] 57.7% | [9] 77.1% | [10] 30.2%

c1ccc(OCC[P+](c2ccccc2)(c2ccccc2)c2ccccc2)cc1
inactive: [1] 36.4% | [2] 17.5% | [3] 15.5% | [4] 43.6% | [5] 51% | [6] 20.9% | [7] 21.2% | [8] 32% | [10] 32.6%
active: [9] -4.91%

CC(C)(CCN=C(N)Nc1ccccn1)c1ccc(C(F)(F)F)cc1
inactive: [1] 52.7% | [5] 26.2% | [6] 51.2% | [8] 53.9%
active: [2] -31.2% | [3] -49.4% | [4] -14.4% | [7] 6.92% | [9] -7.98% | [10] -64.3%

Nc1nc(-c2cc3c(cc2Cl)NC(=O)/C3=C/c2ccc(Cl)cc2)cs1
inactive: [1] 64.6% | [3] 56.2% | [5] 51.6% | [6] 44.7% | [7] 60.5% | [8] 62.3% | [9] 73.5% | [10] 28.7%
active: [2] 5.83% | [4] 2.9%

COc1cc2c(cc1OCCCCC(=O)Nc1ccc(-c3nc4ccccc4s3)cc1)N=C[C@@H]1CCCN1C2=O
inactive: [4] 14.7% | [7] 18.3%
active: [1] 3.12% | [2] -17.6% | [3] -80.2% | [5] -83% | [6] 7.56% | [8] -46.6% | [9] -47.1% | [10] -59.3%

CCOC(=O)c1[nH]c(-c2ccc(Cl)cc2)cc1-c1cccnc1
active: [2] 6.33% | [5] -2.78% | [8] -24.8%
inactive: [1] 19% | [3] 72.7% | [4] 40.3% | [6] 46.6% | [7] 10.9% | [9] 86.3% | [10] 14.3%

COc1ccccc1C(OC(C)=O)OC(C)=O
inactive: [1] 109% | [2] 95.6% | [3] 108% | [5] 111% | [6] 98.8% | [7] 96.6% | [8] 101% | [9] 87.5% | [10] 98.3%

O=C(c1cc(-c2ccc(Cl)cc2)nc2ccccc12)N1N=C(c2ccccc2)CC1c1cc(-c2ccccc2)nn1-c1ccccc1 (stereo unspecified)
inactive: [1] 82.7% | [2] 63.9% | [3] 86.1% | [4] 93.3% | [6] 62.4% | [7] 64.8% | [8] 82.1% | [9] 95.1% | [10] 65.1%

CCCCn1c(-c2cccc(OC)c2)nc2cc(OC)c(OC)cc2c1=O
inactive: [1] 93.4% | [2] 77.9% | [3] 252% | [4] 89.2% | [6] 95.4% | [7] 99.5% | [8] 108% | [10] 107%
active: [9] -16.6%

CCC(C)Nc1ccc(N)cc1 (stereo unspecified)
active: [2] 3.79% | [3] -15.6% | [4] 4.8% | [9] -43.1%
inactive: [1] 32.1% | [6] 47% | [7] 11.4% | [8] 47.5% | [10] 31.9%

CC(C)(C)NC(C1=CC(C)(C)c2ccccc2C1=O)c1ccccc1 (stereo unspecified)
inactive: [7] 37.8%
active: [1] -26.2% | [2] -34.8% | [3] -43% | [4] -1.43% | [6] -11.3% | [8] -40.7% | [9] -59.3% | [10] -41.5%

O=C1C(SCCO)=C(SCCO)C(=O)N1c1ccc(-c2ccccc2)cc1
inactive: [1] 27.1% | [4] 95% | [6] 41.1% | [7] 103% | [8] 104% | [10] 85.7%
active: [2] -0.074% | [3] -44.5% | [9] -5.64%

Nc1c(C(=O)O)[nH]c(=O)[nH]c1=O
inactive: [1] 110% | [2] 86.9% | [3] 110% | [5] 93.5% | [6] 98.7% | [7] 99.7% | [8] 103% | [9] 75.7% | [10] 103%

CC1(C)N=C(N)N=C(N)N1c1ccc(OCC(=O)Nc2ccccc2)c(Cl)c1
active: [9] -3.5%
inactive: [1] 39.1% | [2] 18.5% | [3] 55.1% | [4] 68.9% | [6] 28% | [7] 23.5% | [8] 23.8% | [10] 25.7%

Cc1cccc(NC(=O)CCc2ccc(N3C(N)=NC(N)=NC3(C)C)cc2)c1
inactive: [1] 50.9% | [2] 23.3% | [3] 47.2% | [4] 63.4% | [6] 33.8% | [7] 64.9% | [8] 23.9% | [9] 28.2% | [10] 64.8%

COc1ccc(-c2c(NC(=O)Nc3ccc(Cl)c(C(F)(F)F)c3)cnn2-c2ccc(S(N)(=O)=O)cc2)cc1
inactive: [1] 53.5% | [2] 11.7% | [3] 34.2% | [4] 52.7% | [6] 37.5% | [7] 38.6% | [8] 35.2% | [9] 34.9% | [10] 14.7%

CN(C)C(=O)Nc1nc2cc(Cl)c(Cl)cc2[nH]1
active: [1] 4.55% | [2] -10% | [7] 9.99% | [8] -24.7% | [10] -66.9%
inactive: [3] 47.4% | [4] 46.1% | [6] 36.5% | [9] 17%

CC(CN(C)C)CN1c2ccccc2CCc2ccccc21 (stereo unspecified)
inactive: [1] 106% | [2] 65.4% | [3] 88.8% | [4] 85.9% | [6] 93% | [7] 87.5% | [8] 90.5% | [9] 105% | [10] 52.3%

CCOC(=O)C(C)(CSSCC(C)(NC(=O)c1ccc2ccccc2c1)C(=O)OCC)NC(=O)c1ccc2ccccc2c1 (stereo unspecified)
active: [9] -17.8%
inactive: [1] 117% | [2] 91.1% | [3] 115% | [4] 114% | [6] 102% | [7] 96.2% | [8] 114% | [10] 114%

O=C(NC(=S)Nc1ccc(Cl)cc1)c1ccccc1
inactive: [1] 103% | [2] 73.2% | [3] 112% | [4] 96.3% | [6] 114% | [7] 85.5% | [8] 103% | [9] 97% | [10] 100%

Cc1cc(NCCN(C(C)C)C(C)C)nc(/N=C(\N)Nc2ccc(Cl)c(C(F)(F)F)c2)n1
active: [1] -29.5% | [2] -100% | [3] -74.5% | [4] -65.1% | [6] -85% | [7] -77.8% | [8] -97.8% | [9] -95.3% | [10] -89.8%

CN(CCNCc1ccccn1)CCNCc1ccccn1
inactive: [1] 11.3% | [6] 20.3%
active: [2] 2.92% | [3] -21.8% | [4] 1.53% | [5] -24.3% | [7] -6% | [8] 3.15% | [9] -35.8% | [10] -18.3%

Clc1ccc(CN2COc3c(ccc4cccnc34)C2)cc1Cl
active: [1] 6.34% | [2] -34.2% | [3] -11.3% | [6] -3.19% | [7] -18.6% | [8] -36.7% | [9] -35.1% | [10] -3.94%
inactive: [4] 19.7%

CC(NCCC(c1ccccc1)c1ccccc1)c1ccccc1 (stereo unspecified)
active: [2] -44%
inactive: [1] 89.1% | [3] 74.1% | [4] 83.8% | [6] 89.2% | [7] 62.2% | [8] 94.7% | [9] 64.4% | [10] 71.8%

CCOc1ccc(Cc2nccc3cc(OCC)c(OCC)cc23)cc1OCC
inactive: [1] 77.2% | [2] 14.3% | [3] 80.2% | [4] 53.2% | [6] 78% | [7] 28% | [8] 65.9% | [9] 69% | [10] 70.8%

Cc1ccc(-c2cc(-c3nnc(SCC(=O)c4ccccc4)o3)c3ccccc3n2)cc1
inactive: [1] 95.2% | [2] 93.2% | [3] 107% | [4] 117% | [6] 88.9% | [7] 99.1% | [8] 94.2% | [9] 114% | [10] 97.2%
